Only some compounds are listed: those with a hit (about 4.8% of all), similar ones and a draw of the others.
DAX1 inh-1: blocks DAX1 repression of SF-1 activated StAR promoter. HEK293T StAR-luciferase reporter, SF-1/DAX-1 repression relief. inhibition, % at 6.8 µM. actives 1.1% (n = 370,000). AID 652010;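 active = inhibition above the mean over all tested compounds plus 3 SD, cut at about 3.6% in these data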;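 note: 0% = DAX-1 cells with DMSO and 100% = cells lacking DAX-1 with DMSO; higher inhibition means more luminescence from relief of DAX-1 repression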
NR1D1 modulator: Rev-erb alpha (human) modulation. Rev-erbα–FITC-DNA binding, fluorescence polarization, 90 min. activity, % at 10 µM. actives 0.79% (n = 370,000). AID 1259318;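 active = activity above about 14%, limit read from the data; passing the limit was not always enough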;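 note: 0% = DMSO wells with 35 nM protein and 100% = DMSO wells with 750 nM protein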
Target sequence (P20393 whole entry, looked up): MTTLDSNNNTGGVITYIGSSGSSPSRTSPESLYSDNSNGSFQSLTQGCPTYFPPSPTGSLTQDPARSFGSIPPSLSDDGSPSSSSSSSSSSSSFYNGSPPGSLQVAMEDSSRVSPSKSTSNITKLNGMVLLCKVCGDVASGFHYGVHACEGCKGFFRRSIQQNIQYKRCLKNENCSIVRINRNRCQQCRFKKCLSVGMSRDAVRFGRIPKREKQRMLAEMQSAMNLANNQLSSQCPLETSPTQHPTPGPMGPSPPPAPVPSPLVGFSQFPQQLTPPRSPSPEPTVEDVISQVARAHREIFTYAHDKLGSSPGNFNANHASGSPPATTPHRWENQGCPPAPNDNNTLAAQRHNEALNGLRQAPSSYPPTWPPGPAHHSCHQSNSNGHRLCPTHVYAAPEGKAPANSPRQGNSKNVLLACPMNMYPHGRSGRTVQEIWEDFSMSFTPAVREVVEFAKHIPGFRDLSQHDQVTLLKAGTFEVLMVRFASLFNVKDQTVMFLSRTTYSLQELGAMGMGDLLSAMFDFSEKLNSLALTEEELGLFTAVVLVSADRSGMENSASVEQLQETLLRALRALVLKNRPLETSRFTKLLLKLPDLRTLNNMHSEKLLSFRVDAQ
DAX1 inh-2: inhibits human nuclear receptor DAX1 | P51843 | HEK293 Gal4-DAX1 luciferase reporter, luminescence | inhibition, % at 6.75 µM | actives 0.99% (n = 340,000);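 active = inhibition above the mean over all tested compounds plus 3 SD, cut at about 4.2% in these data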;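 note: 0% = DAX1-transfected cells with DMSO and 100% = empty-vector control cells with DMSO; inhibition shows as a rise in luminescence from relieved DAX1 repression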
hcDAF-12 act: activates DAF-12 receptor from parasite H. contortus | AID 652067 | actives 1.4% (n = 370,000) | HEK293 hcDAF-12 lit1-tk-luc reporter, luminescence; 0% DMSO, 100% Δ7-dafachronic acid | activation, % at 6.8 µM;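 active = activation above the mean of all tested compounds plus 3 SD, cut at about 5.5% in these data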;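 note: 100% = response to 3 µM Δ7-dafachronic acid high control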
hgDAF-12 ag: agonists of H. glycines DAF-12 nuclear receptor | activation, % at 6.8 µM | actives 1.8% (n = 370,000) | HEK293 GAL4-hgDAF12 UAS-luciferase reporter, agonist luminescence; normalized to butyrate control | AID 687014;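 active = activation above a cutoff set at the mean of all screened compounds plus 3 SD, cut at about 10% in these data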;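 note: 0% = DMSO wells and 100% = sodium butyrate wells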
ssDAF12 agonist: activators of S. stercoralis DAF-12 nuclear receptor | HEK293 ssDAF-12/GRIP1 lit1-tk-luc reporter, luminescence; % of 3 µM dafachronic acid response | activation, % at 6.8 µM | actives 1% (n = 370,000) | AID 652126;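 active = activation above the mean over all tested compounds plus 3 SD, cut at about 0.9% in these data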;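 note: 0% = DMSO-only wells and 100% = 3 µM delta7-dafachronic acid wells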
DAX1 conf: NR0B1 (human) inhibition, confirmation. shares compounds with DAX1 inh-1. HEK293T StAR-promoter luciferase reporter, SF-1/DAX-1 repression. inhibition, % at 6.8 µM. actives 87% (n = 2,400);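 active = inhibition above the average of every tested compound plus 3 SD, cut at about 3.8% in these data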;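 note: 0% = DAX-1 cells with DMSO and 100% = no DAX-1 control cells with DMSO; active compounds raise luminescence by relieving repression of the StAR reporter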
SF1 AF2mut Luc: counter-screen for DAX1 inhibitors: nonselective inhibitors with SF-1 AF2 mutant; shares compounds with DAX1 inh-1; HEK293 StAR-luciferase, luminescence; inhibition, % at 6.8 µM; actives 78% (n = 2,400);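 active = inhibition above the mean of all tested compounds plus 3 SD, cut at about 3% in these data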;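 note: 0% = DAX-1 transfected cells with DMSO and 100% = cells without DAX-1 with DMSO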
LXRb hcDAF ctr: LXR-beta agonism as hcDAF-12 counter-screen; 3,400 tested, under 10 active; HEK293 Gal4-LXR tk-luc reporter, luminescence, 24 h; normalized: DMSO 0%, positive control 100%; shares compounds with hcDAF-12 act; activation, % at 6.8 µM;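 active = mean percent activation of the reporter above a cutoff set as the average over tested compounds plus their standard deviation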
hcDAF12 ag: confirmation of H. contortus DAF-12 agonists; HEK293 hcDAF-12 lit1-tk-luc reporter, luminescence; % of Δ7-dafachronic acid response; actives 61% (n = 3,400); activation, % at 6.8 µM; shares compounds with hcDAF-12 act;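 active = mean activation across triplicate tests above the threshold derived from the earlier primary screen, cut at about 5.5% in these data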;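 note: 0% = DMSO only wells and 100% = 3 µM Δ7-dafachronic acid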
* = called active by the depositor.

For O=C(NNC(=O)c1ccccc1O)c1ccc(Cl)cc1 the results were DAX1 inh-1 2.1, NR1D1 modulator -0.9, DAX1 inh-2 1.4, hcDAF-12 act 1.4, hgDAF-12 ag 8.1 and ssDAF12 agonist -0.8.
`c1cncc(CNc2nc(N3CCOCC3)nc(N3CCOCC3)n2)c1` gave DAX1 inh-1 -0.5, NR1D1 modulator 2.0, DAX1 inh-2 -0.6, hcDAF-12 act 0.2, hgDAF-12 ag 0.2 and ssDAF12 agonist -1.2.
Fc1ccc2nc3[nH]c4ccccc4c3nc2c1 was read as DAX1 inh-1 4.8*, DAX1 inh-2 2.6, hcDAF-12 act 9.0*, hgDAF-12 ag 12.3*, ssDAF12 agonist 0.9, DAX1 conf 14.5*, SF1 AF2mut Luc 8.5*, LXRb hcDAF ctr 1.7 and hcDAF12 ag 11.1*.
`COc1ccc(C(=O)/C=C2\Sc3ccccc3N2C)cc1` gave DAX1 inh-1 5.7*, NR1D1 modulator 1.1, hcDAF-12 act 18.9*, hgDAF-12 ag 28.4*, ssDAF12 agonist 5.9*, DAX1 conf 16.1*, SF1 AF2mut Luc 9.8*, LXRb hcDAF ctr 2.2 and hcDAF12 ag 18.3*.
Oc1ccccc1-c1cc(-c2ccccc2)no1 was read as DAX1 inh-1 6.2*, NR1D1 modulator 0.4, DAX1 inh-2 4.2, hcDAF-12 act 22.5*, hgDAF-12 ag 14.5*, ssDAF12 agonist 4.8*, DAX1 conf 19.8*, SF1 AF2mut Luc 13.8*, LXRb hcDAF ctr 2.0 and hcDAF12 ag 18.6*.
For COc1c(O)cc2oc(-c3ccc(O)cc3)cc(=O)c2c1O the results were DAX1 inh-1 5.2*, NR1D1 modulator -5.9, DAX1 inh-2 0.4, hcDAF-12 act 9.6*, hgDAF-12 ag 11.1*, ssDAF12 agonist 0.5, DAX1 conf 10.5*, SF1 AF2mut Luc 1.9, LXRb hcDAF ctr 1.6 and hcDAF12 ag 6.8*.
COC(=O)[C@]12C[C@H](CC(=O)NCc3cccc(C(F)(F)F)c3)C(=O)N(Cc3ccco3)C1=C[C@H](COCc1ccccc1)O[C@@H]2C was read as DAX1 inh-1 -1.4, NR1D1 modulator 1.0, hcDAF-12 act -1.6, hgDAF-12 ag 6.1 and ssDAF12 agonist -0.7.
Screening CCCCCCCCN1CCS(=O)(=O)N(Cc2ccccc2)C(C(=O)OC)C1 (stereo not given) returned DAX1 inh-1 -0.7, NR1D1 modulator -0.4, hcDAF-12 act -2.3, hgDAF-12 ag -1.2 and ssDAF12 agonist -1.0.
COc1ccc(C(=O)Nc2nnc(-c3ccco3)s2)cc1 was read as DAX1 inh-1 6.9*, NR1D1 modulator 2.8, DAX1 inh-2 -2.1, hcDAF-12 act 7.7*, hgDAF-12 ag 9.1, ssDAF12 agonist 1.1*, DAX1 conf 9.0*, SF1 AF2mut Luc 0.9, LXRb hcDAF ctr 1.2 and hcDAF12 ag 7.2*.
Screening COc1ccc(-n2c(COc3ccccc3)nnc2SCC(=O)Nc2ccc(OCc3ccccc3)cc2)cc1 returned DAX1 inh-1 -1.6, NR1D1 modulator 0.8, hcDAF-12 act -1.9, hgDAF-12 ag 0.6 and ssDAF12 agonist -1.5.
For CCOc1ccc2nc3sc(C(=O)N4CCN(C)CC4)c(N)c3cc2c1 the results were DAX1 inh-1 1.2, NR1D1 modulator 0.6, DAX1 inh-2 -0.3, hcDAF-12 act 0.9, hgDAF-12 ag 3.2 and ssDAF12 agonist -1.0.
Screening Cc1ccc(/C=N/Nc2nc(C)cc(C)n2)cc1 returned DAX1 inh-1 -0.1, NR1D1 modulator -0.9, DAX1 inh-2 0.8, hcDAF-12 act -0.7, hgDAF-12 ag 3.3 and ssDAF12 agonist -1.4.
`Cn1cc([C@]2(O)C(=O)Nc3ccc(OC(F)(F)F)cc32)c2ccccc21` gave DAX1 inh-1 -0.5, NR1D1 modulator -1.2, hcDAF-12 act 0.0, hgDAF-12 ag -0.2 and ssDAF12 agonist -0.7.
Screening O=C1C2C(CC3c4ccccc4CCN32)CN1c1ccccc1 (stereo not given) returned DAX1 inh-1 -1.8, NR1D1 modulator -6.9, hcDAF-12 act 0.1, hgDAF-12 ag 3.2 and ssDAF12 agonist -0.4.
For Cn1c(/C=N/Nc2nc3ccccc3[nH]2)nc2ccccc21 the results were DAX1 inh-1 5.5*, NR1D1 modulator -2.1, DAX1 inh-2 1.9, hcDAF-12 act 16.6*, hgDAF-12 ag 15.1*, ssDAF12 agonist 1.9*, DAX1 conf -2.4, SF1 AF2mut Luc -3.6, LXRb hcDAF ctr 1.9 and hcDAF12 ag 8.0*.
Screening CCn1cc(C(=O)NCCc2ccc(C)cc2)c(=O)c2cc(S(=O)(=O)N(C)C)ccc21 returned DAX1 inh-1 0.1, NR1D1 modulator 19.2, hcDAF-12 act 0.0, hgDAF-12 ag -2.3 and ssDAF12 agonist -0.8.
`N/C(=N\OC(=O)/C=C/c1ccccc1Cl)c1ccccn1` gave DAX1 inh-1 6.2*, NR1D1 modulator -2.9, DAX1 inh-2 -2.7, hcDAF-12 act 7.0*, hgDAF-12 ag 8.0, ssDAF12 agonist 0.2, DAX1 conf 17.7*, SF1 AF2mut Luc 6.1*, LXRb hcDAF ctr 1.7 and hcDAF12 ag 8.5*.
Screening Cc1ccnc(NC(=O)/C=C/c2ccccc2Cl)c1 returned DAX1 inh-1 5.3*, NR1D1 modulator 8.0, DAX1 inh-2 -2.5, hcDAF-12 act 8.9*, hgDAF-12 ag 13.2*, ssDAF12 agonist 1.4*, DAX1 conf 8.6*, SF1 AF2mut Luc 4.7*, LXRb hcDAF ctr 2.1 and hcDAF12 ag 9.3*.
For COc1cccc2cc(C(=O)Nc3cc(C)cc(C)c3)/c(=N/NS(=O)(=O)c3ccccc3)oc12 the results were DAX1 inh-1 -0.7, NR1D1 modulator -6.1, DAX1 inh-2 0.6, hcDAF-12 act 1.2, hgDAF-12 ag 0.0 and ssDAF12 agonist -0.8.
Screening Cc1ccccc1C(=O)N[C@@H](CC(C)C)C(=O)N1CCC[C@H]1C(=O)NCc1ccccc1 returned DAX1 inh-1 0.2, NR1D1 modulator -2.2, hcDAF-12 act -0.9, hgDAF-12 ag -0.5 and ssDAF12 agonist 0.2.

Screening data deposited in PubChem BioAssay by several laboratories.
